AMA1-RON2 inh: qHTS for Inhibitors of AMA1-RON; Towards Development of Antimalarial Drug Lead: Primary Screen; Potency, µM (doses to about 58.2 µM), hits mostly inhibitors; Plasmodium falciparum AMA1 (3D7) - RON2 peptide interaction; actives 0.2% (n = 360,000); AlphaScreen AMA1-biotinylated RON2 peptide binding; further: nearly all actives have a fitted effect of over 45% in size
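AMA1 (3D7) with his tag at 25 nM final met compounds first, then biotinylated RON2 peptide at 25 nM; detection used donor plus acceptor beads, 10 µg/mL apiece, read by AlphaScreen after 30 min at room temperature.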
HCV inh: qHTS Assay for Inhibitors of Hepatitis C Virus (HCV) | Huh7.5.1 HCVcc-Cre infection, luciferase reporter, 44 h | Potency, µM (titrated, usually from 41.8 µM), actives largely listed as inhibitors | actives 3.4% (n = 340,000)
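Compounds are dispensed onto cells plated 4 h earlier at 1,000 per well, with HCVcc-Cre virus (about 0.5 moi) added next. Following 44 h of culture, luminescent signal is measured for 15 sec after 15 min with substrate at room temperature.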
SARS PLP yeast: qHTS of Yeast-based Assay for SARS-CoV PLP; S. cerevisiae expressing SARS-CoV PLpro, growth rescue; Potency, µM (series often up to 32.9 µM), most hits filed as activators; actives 0.19% (n = 330,000); AID 485353, 2010; calls by dose curve; further: nearly all actives have a fitted effect of over 55% in size
Pf growth 48h: Primary qHTS for delayed death inhibitors of the malarial parasite plastid, 48 hour incubation | P. falciparum luciferase growth in erythrocytes, 48 h | Potency, µM (top dose mostly 28.7 µM), most hits filed as inhibitors | actives 5.9% (n = 310,000)
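First compound was added to culture medium, then infected red cells at 0.1% parasitemia and 2% hematocrit (final). After incubation at 37 C under 5% CO2, luciferase detection reagent was dispensed and light output recorded.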
NS1 function inh: qHTS Assay for Inhibitors of Influenza NS1 Protein Function | actives 0.4% (n = 270,000) | Potency, µM (top dose mostly 46.1 µM); calls by dose curve; further: actives are rising curves; nearly all actives have a fitted effect of over 50% in size
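OD600 was taken as the measure of yeast growth restored by compound in an NS1-expressing S. cerevisiae strain. Cells had been washed out of glucose medium and diluted 1:100 into galactose -URA medium, pH 6.0.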
Pf growth 96h: Primary qHTS for delayed death inhibitors of the malarial parasite plastid, 96 hour incubation. P. falciparum luciferase reporter growth, 96 h. Potency, µM (highest dose often 28.7 µM), actives largely listed as inhibitors. actives 6.9% (n = 320,000). AID 504834, 2011
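Erythrocytes infected with luciferase-expressing P. falciparum were dispensed at 2% hematocrit and 0.05% parasitemia (final), then incubated with compounds 96 hours at 37 C in 5% CO2. Luminescence after detection reagent addition reported growth.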
A number is an active result; 0 = inactive; ? = inconclusive; - = not tested or not shown; [ ] = dose if it differs, or a comment. An excerpt weighted towards active compounds, which were near 12% of everything screened. Unless noted, the call rests on the fitted dose curve; in most records, active means well fitted curve in the direction sought with a large enough effect; inconclusive means small, poorly fitted or top-dose-only effect, or another doubt; inactive means no such curve, though single readings can be large; an effect the other way counts as inactive or inconclusive.

SMILES | AMA1-RON2 inh | HCV inh | SARS PLP yeast | Pf growth 48h | NS1 function inh | Pf growth 96h
COC(=O)C1=C(c2ccc(F)cc2OCc2ccccc2)C[C@@H]2CC[C@H]1N2C(=O)NCc1ccccc1C(F)(F)F | 0 | 0 | 0 | 5.22µM | - | ?
Cn1c(=O)[nH]c(=O)c2c1nc(N/N=C/C(Br)=C/c1ccccc1)n2CCO | 0 | 0 | 0 | ? | 0 | ?
CCC(CC)C1C(C#N)=C(N)Oc2c1c(=O)oc1ccccc21 (stereo not drawn) | 0 | 0 | 0 | ? | 0 | ?
COc1ccccc1CN(C)C(=O)c1ccc(S(=O)(=O)Nc2c(C)n(C)n(-c3ccccc3)c2=O)cc1 | 0 | 0 | 0 | - | - | -
Cc1cc(NC(=O)c2c(-c3c(F)cccc3Cl)noc2C)no1 | 0 | 0 | 0 | ? | 0 | 0
COC(=O)C1=C(c2ccc(F)cc2OCc2ccccc2)C[C@@H]2CC[C@H]1N2C(=O)NCc1ccccc1Br | 0 | ? | 0 | 4.15µM | - | 1.31µM
CCc1ccc(NS(=O)(=O)c2c(C(=O)N3CCCCCC3)c(C)n(C)c2C)cc1 | 0 | 0 | 0 | 0 | 0 | 0
CC(C)c1ccc(C(=O)NNC(=O)C2C3CCC(C3)C2C(=O)O)cc1 (stereo not drawn) | - | - | 0 | 0 | 0 | 0
COC(=O)C1=C(c2ccc(OC(F)(F)F)cc2)C[C@@H]2CC[C@H]1N2C(=O)NCCOc1ccccc1 | 0 | ? | 0 | 12µM | - | 4.7µM
N=c1n(Cc2ccccc2)c2ccccc2n1CC(O)c1ccco1 (stereo not drawn) | 0 | 0 | 0 | - | 0 | ?
COc1ccc(NCc2nc3ccccc3n2CCOc2ccc(C)cc2)cc1 | ? | 8.91µM | 0 | 0 | ? | 0
COCCNC(=O)C1CCCN(S(=O)(=O)c2c(C)noc2/C=C/c2cccs2)C1 (stereo not drawn) | 0 | 0 | 0 | 0 | 0 | 0
COc1cccc(/C=N/Nc2nc3ccccc3[nH]2)c1O | 0 | ? | 0 | ? | 0 | 2.3µM
C[C@@H](CN1C2=NC[C@H](Cc3ccc(O)cc3)N2C[C@H]1Cc1ccc(O)cc1)NC(=O)CCC1CCCCC1 | 0 | 0 | 0 | 7.38µM | 0 | 1.65µM
Cc1ccc(C2c3c(-c4ccccc4O)n[nH]c3C(=O)N2Cc2ccncc2)cc1 (stereo not drawn) | 0 | ? | 0 | ? | 0 | ?
CCc1ccc(C2NC(c3ccc(CC)cc3)C([N+](=O)[O-])C(C)(C)C2[N+](=O)[O-])cc1 (stereo not drawn) | 0 | 0 | 0 | ? | 0 | 13.1µM
CC1(Cc2cc(Cl)ccc2C(F)(F)F)C(=O)Nc2ccc(OC(F)(F)F)cc21 (stereo not drawn) | 0 | - | - | - | - | -
N#Cc1ccc(C23CC4(C2)[C@H](CN(CC2CCCCC2)[C@@H]4c2ccccc2)C3c2ccccc2)cc1 (stereo partly drawn) | 0 | 0 | 0 | ? | 0 | 12µM
Cc1c(Cl)cccc1NC(=S)N1CCC(N(C)CC2CCCO2)CC1 (stereo not drawn) | 0 | 0 | 0 | 0 | - | 6.6µM
CCOC(=O)C(O)(c1ccc(NC(=O)c2ccc(Cl)c(Cl)c2)cc1)C(F)(F)F (stereo not drawn) | 0 | ? | 0 | 9.28µM | 0 | ?
Clc1cccc(OCCN2CCCC2)c1 | 0 | 0 | 0 | 0 | 0 | 0
O=C(NN1CCN(Cc2ccccc2Cl)CC1)c1ccc(Br)cc1 | 0 | 0 | 0 | ? | 0 | 0
Cc1ccc(C)c(C(=O)Cn2c(NCCO)nc3ccccc32)c1 | 0 | 0 | 0 | - | 0 | 0
CC[n+]1c(/C=C(\C)OC)sc2ccccc21 | 0 | 0 | 0 | 0 | 0 | 0
CSCCC1NC2(C(=O)Nc3c(C)cc(Cl)cc32)[C@@H]2C(=O)N(C3CCCC3)C(=O)[C@H]12 (stereo partly drawn) | 0 | ? | 0 | ? | 0 | ?
SMILES | AMA1-RON2 inh | HCV inh | SARS PLP yeast | Pf growth 48h | NS1 function inh | Pf growth 96h
CC1(C)CC(=O)C=C(c2cccc(Cl)c2O)C1 | 0 | 0 | 0 | ? | - | ?
Cc1ccc(C(=O)O)cc1NC(=O)CCc1c(C)noc1C | 0 | - | - | - | - | -
Oc1ccccc1-c1cc(C(F)(F)C(F)F)nc(-c2ccccc2)n1 | 0 | ? | 0 | 0 | 0 | 0
CC1(C)CC(NS(=O)(=O)c2ccc(S(N)(=O)=O)cc2)CC(C)(C)N1 | - | - | 0 | 0 | 0 | 0
Cc1noc(/C=C/c2ccco2)c1S(=O)(=O)N1CCC(C(=O)N2CCc3ccccc3C2)CC1 | 0 | 11µM | 0 | 9.3µM | 0 | ?
CCOc1cc(C)cc2oc(=O)c3c(c12)CCCC3 | 0 | ? | 0 | 0 | 0 | 0
COc1cc(CNn2nnnc2N)cc(Br)c1OCc1c(Cl)cccc1Cl | 0 | 13µM | 0 | - | 0 | ?
CCOC(=O)[C@]12Cc3cc(Cl)ccc3[C@H]1N(Cc1ccccc1)C(=O)c1ccccc12 | 0 | 0[8.37 µM] | - | - | - | -
O=C(Nc1ccc(N2CCOCC2)cc1N1CCOCC1)c1cccc([N+](=O)[O-])c1 | 0 | ? | 0 | 0 | 0 | 0
CC(C)(C)n1nnnc1C(c1cccs1)N(Cc1ccccc1)Cc1ccco1 (stereo not drawn) | 0 | 11µM | 0 | 13µM | 0 | 0
CCOC(=O)C1=C(C)N=C2SC=C(C)N2C1c1ccc(OC)cc1 (stereo not drawn) | 0 | ? | 0 | 0 | 0 | 0
O=C(NC(c1cccnc1)c1ccc2c(c1)OCO2)C1CCN(CCOc2ccc(Cl)cc2Cl)CC1 (stereo not drawn) | 0 | - | - | - | - | -
Cc1ccc(Cn2c(SCC(N)=O)nc3c2c(=O)n(C)c(=O)n3C)cc1 | 0 | 11µM | 0 | 0 | 0 | -
COc1ccccc1N1CCN(Cc2cc(Br)c(O)c3ncccc23)CC1 | 0 | 4µM | ? | - | 0 | ?
O=C(COC(=O)c1cc(NS(=O)(=O)c2cccs2)ccc1O)Nc1ccccc1 | 0 | 0 | 0 | 0 | 0 | 0
CCOc1ccccc1N1CCN(Cc2cccc(OC)c2O)CC1 | 0 | ? | 0 | 3.3µM | 0 | -
CC(C)(C)n1nnnc1C(c1ccccn1)N(Cc1ccccc1)Cc1ccc(Cl)cc1 (stereo not drawn) | 0 | ? | - | 12µM | 0 | 1.5µM
O=C(CN1CCN(C(=O)c2ccc(-c3nc4ccccc4s3)o2)CC1)Nc1ccccc1Cl | 0 | 11.2µM | 0 | ? | - | ?
Cc1occc1C(=O)/C(C#N)=C/c1ccc(O)c(Br)c1 | 0 | 0 | 0 | 0 | 0 | 0
C#CCOCCOCCOCCNc1nc(N2CCN(C(=O)[C@H](CCCCN)n3cc(CN)nn3)CC2)nc(N2CCN(C(=O)[C@H](CCCN=C(N)N)n3cc(C(N)[C@H](C)CC)nn3)CC2)n1 (stereo partly drawn) | 0 | ? | 0 | - | - | -
CC(=O)Oc1cc(C(=O)OCC(=O)NC23CC4CC(CC(C4)C2)C3)cc(OC(C)=O)c1OC(C)=O | 20µM | 0 | - | - | - | -
Cc1cc2oc(=O)cc(CN3CCC(C)CC3)c2c(C)c1Cl | 0 | 0 | 0 | 0 | 0 | 0
O=C1c2ccccc2NC(c2ccc(-c3ccc(F)cc3)o2)N1O (stereo not drawn) | - | - | 0 | 0 | - | 0
